Test results published in PubChem BioAssay (NCATS).
Inconclusive results are not listed. Calls of active or inactive are those of the source. Calls follow the shape of the dose curve; as a rule, active = well fitted curve in the direction sought with a large enough effect; inconclusive = small, poorly fitted or top-dose-only effect, or another doubt; inactive = no such curve, though single readings can be large; an effect the other way counts as inactive or inconclusive.

Assays:
[1] = Quantitative High-Throughput drug screen in 47 multiple myeloma cell lines against the NCATS MIPE library collection: ARP1_JJKsccF8 cell viability assay (AID 1918928; also: nearly all actives have a fitted effect of over 40% in size)
In short: (§1)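 ATP readout (CellTiter-Glo), 48 h drug incubation, 37 °C/5% CO2, 500 cells per well; normalisation to DMSO (100%) and media-only (0%) controls.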

[2] = Quantitative High-Throughput drug screen in 47 multiple myeloma cell lines against the NCATS MIPE library collection: ARD_JJKsccE7 cell viability assay (AID 1918929)
In short: (§2)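 We plated 500 myeloma cells per well, pinned in MIPE 4.0 compounds, and incubated for 48 hours at 37C. ATP was then quantified with CellTiter-Glo, with DMSO and media-only wells defining 100% and 0%.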

[3] = Quantitative High-Throughput drug screen in 47 multiple myeloma cell lines against the NCATS MIPE library collection: Karpas620_DSMZ cell viability assay (AID 1918959); also: nearly all actives have a fitted effect of over 30% in size
In short: (§3)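 Inhibition of cell viability is measured here. Each line was plated at 500 cells per well, treated with MIPE 4.0 drugs, kept 48 hours at 37C, then assayed for ATP content by CellTiter-Glo luminescence.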

[4] = Quantitative High-Throughput drug screen in 47 multiple myeloma cell lines against the NCATS MIPE library collection: KHM11_PLB cell viability assay (AID 1918962); also: nearly all actives have a fitted effect of over 35% in size
In short: as §3

[5] = Quantitative High-Throughput drug screen in 47 multiple myeloma cell lines against the NCATS MIPE library collection: JIM1_ECACC cell viability assay (AID 1918964)
In short: as §2

[6] = Quantitative High-Throughput drug screen in 47 multiple myeloma cell lines against the NCATS MIPE library collection: INA6_PLB cell viability assay (AID 1918965; also: nearly all actives have a fitted effect of over 55% in size)
In short: (§4)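 qHTS of the MIPE 4.0 collection: 500 myeloma cells/well, 48 h drug exposure at 37C in 5% CO2, then CellTiter-Glo for 5 min at room temperature before luminescence reading.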

[7] = Quantitative High-Throughput drug screen in 47 multiple myeloma cell lines against the NCATS MIPE library collection: JJN3_DSMZ cell viability assay (AID 1918966; also: nearly all actives have a fitted effect of over 50% in size)
In short: as §2

[8] = Quantitative High-Throughput drug screen in 47 multiple myeloma cell lines against the NCATS MIPE library collection: Karpas417_ECACC cell viability assay (AID 1918961); conditions: Karpas417 myeloma viability, CellTiter-Glo ATP luminescence, 48 h; viability (% of DMSO): at 45.8 µM (top of the series)
In short: as §4

[9] = Quantitative High-Throughput drug screen in 47 multiple myeloma cell lines against the NCATS MIPE library collection: JIM3_ECACC cell viability assay (AID 1918963; also: nearly all actives have a fitted effect of over 35% in size)
In short: as §3

[10] = Quantitative High-Throughput drug screen in 47 multiple myeloma cell lines against the NCATS MIPE library collection: KMM1_JCRB cell viability assay (AID 1918960); also: nearly all actives have a fitted effect of over 30% in size;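 as to viability (% of DMSO): 100% = DMSO-treated cells and 0% = medium-only wells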
In short: as §1
Potency is read from the fitted curve at half-maximal effect.

Nc1ncnc2c1nc(Cl)n2[C@@H]1O[C@H](CO)[C@@H](O)[C@@H]1O
active: Potency [1] 13.2 µM | Potency [2] 14.8 µM | Potency [3] 14.8 µM | Potency [4] 6.62 µM | Potency [5] 16.6 µM | Potency [6] 2.09 µM | Potency [7] 16.6 µM

CC(=O)Oc1cc2c(s1)CCN(C(C(=O)C1CC1)c1ccccc1F)C2 (centres undefined)
active: Potency [1] 1.32 µM | Potency [3] 1.18 µM | Potency [6] 4.69 µM | Potency [7] 2.35 µM

CN(C)C1CCN(C(=O)c2ccc(NC(=O)Nc3nc(N4CCOCC4)nc(N4CCOCC4)n3)cc2)CC1
active: Potency [1] 0.0166 µM | Potency [8] 0.0662 µM | Potency [9] 0.209 µM | Potency [7] 0.0833 µM

C[C@@H]1CCN(C(=O)CC#N)C[C@H]1N(C)c1ncnc2[nH]ccc12
inactive: Potency [1] | Potency [3] | Potency [10] | Potency [8] | Potency [9]

CC(C)=CC[C@@H](O)C1=CC(=O)c2c(O)ccc(O)c2C1=O
active: Potency [1] 1.32 µM | Potency [3] 9.35 µM | Potency [8] 1.18 µM | Potency [9] 16.6 µM | Potency [7] 0.372 µM

CN(C)Cc1cccc(N=C(c2ccccc2)c2c(O)[nH]c3cc(C(=O)N(C)C)ccc23)c1
active: Potency [4] 5.9 µM | Potency [9] 1.87 µM | Potency [6] 18.7 µM
inactive: Potency [1]

O=c1c(-c2ccc(O)cc2)coc2cc(OC3O[C@H](CO)[C@H](O)[C@H](O)[C@H]3O)cc(O)c12 (some centres undefined)
active: Potency [1] 18.7 µM | Potency [9] 4.69 µM

CC(C)(C)OC(=O)N[C@H]1CCCCCC=C[C@@H]2C[C@@]2(C(=O)NS(=O)(=O)C2CC2)NC(=O)[C@@H]2C[C@@H](OC(=O)N3Cc4cccc(F)c4C3)CN2C1=O
inactive: Potency [1] | Potency [4] | Potency [9]

Cc1ccccc1C(C(=O)NC1CCCCC1)N(C(=O)Cn1ccnc1C)c1cccc(F)c1 (centres undefined)
inactive: Potency [1] | Potency [3] | Potency [10] | Potency [9]

CS(=O)(=O)N(Cc1ccco1)CC(O)Cn1c2ccccc2c2ccccc21 (centres undefined)
inactive: Potency [1] | Potency [3] | Potency [5]
active: Potency [9] 14.8 µM

Cc1nnc(C(C)C)n1C1C[C@H]2CC[C@@H](C1)N2CC[C@H](NC(=O)C1CCC(F)(F)CC1)c1ccccc1 (some centres undefined)
inactive: Potency [1] | Potency [9]

Clc1ccc(-c2nc3sccn3c2C=NOCc2ccc(Cl)c(Cl)c2)cc1
inactive: Potency [1] | Potency [10] | Potency [8] | Potency [4] | Potency [6] | Potency [7]

Cc1ccn(-c2ccc(-c3ncco3)cc2)c(=O)c1-c1ccc2nc(N)ncc2c1
inactive: Potency [1]
active: Potency [10] 13.2 µM | Potency [8] 5.26 µM | Potency [9] 10.5 µM | Potency [6] 0.662 µM

O=C1C[C@@H](c2ccc(O)cc2)Oc2cc(O)cc(O)c21
inactive: Potency [1] | Potency [4] | Potency [9]

O=C1NC(=O)C(=Cc2ccc3nccnc3c2)S1
active: Potency [1] 10.2 µM | Potency [3] 3.63 µM | Potency [10] 2.04 µM | Potency [9] 10.2 µM | Potency [6] 7.24 µM | Potency [7] 8.12 µM

COc1ccc(Cc2ccc(NC(N)=O)cc2)cc1-c1cccc(Cl)c1
inactive: Potency [1] | Potency [9]

CC1(C)CCC(CN2CCN(c3ccc(C(=O)NS(=O)(=O)c4ccc(NCC5CCOCC5)c([N+](=O)[O-])c4)c(Oc4cnc5[nH]ccc5c4)c3)CC2)=C(c2ccc(Cl)cc2)C1
inactive: Potency [9]
active: Potency [1] 23.5 µM | Potency [10] 8.33 µM | Potency [7] 20.9 µM

O=C(O)C=Cc1ccc(O)c(O)c1
inactive: Potency [4] | Potency [9]
active: Potency [1] 26.4 µM | Potency [3] 20.9 µM | Potency [8] 14.8 µM | Potency [7] 10.5 µM

CON=C(C(=O)N[C@@H]1C(=O)N2C(C(=O)OCOC(=O)C(C)(C)C)=C(C=Cc3scnc3C)CS[C@H]12)c1csc(N)n1
active: Potency [3] 16.6 µM | Potency [8] 20.9 µM | Potency [4] 18.7 µM | Potency [6] 18.7 µM
inactive: Potency [1] | Potency [9]

CCc1ccc(C=C2SC(=S)NC2=O)cc1
active: Potency [6] 2.35 µM
inactive: Potency [1] | Potency [4]

CC=CC[C@@H](C)C(=O)[C@H]1C(=O)N[C@@H](C(C)C)C(=O)N(C)CC(=O)N(C)[C@@H](CC(C)C)C(=O)N[C@@H](C(C)C)C(=O)N(C)[C@@H](CC(C)C)C(=O)N[C@@H](C)C(=O)N[C@H](C)C(=O)N(C)[C@@H](CC(C)C)C(=O)N(C)[C@@H](CC(C)C)C(=O)N(C)[C@@H](C(C)C)C(=O)N1C
active: Potency [1] 18.7 µM | Potency [9] 23.5 µM

CN1C[C@H]2c3ccccc3Oc3ccc(Cl)cc3[C@@H]2C1
inactive: Potency [1] | Potency [9]

CO[C@H]1C(=O)[C@]2(C)[C@@H](OC)C[C@H]3OC[C@@]3(OC(C)=O)[C@H]2[C@H](OC(=O)c2ccccc2)[C@]2(O)C[C@H](OC(=O)[C@H](O)[C@@H](NC(=O)OC(C)(C)C)c3ccccc3)C(C)=C1C2(C)C
inactive: Potency [1] | Potency [10] | Potency [9] | Potency [6]

NC(CO)(CO)CCc1ccc(Sc2cccc(OCc3ccccc3)c2)cc1Cl
active: Potency [1] 23.5 µM | Potency [3] 16.6 µM | Potency [10] 18.7 µM | Potency [4] 7.43 µM | Potency [9] 13.2 µM | Potency [5] 16.6 µM

COc1ccc2cccc(CCNC(C)=O)c2c1
inactive: Potency [1] | Potency [10] | Potency [4] | Potency [9]

CCOC(=O)O[C@]1(C(=O)OCCl)CC[C@@H]2[C@H]3CCC4=CC(=O)C=C[C@]4(C)[C@@H]3[C@@H](O)C[C@@]21C
active: Potency [1] 0.0372 µM | viability (% of DMSO) [8] 78.2%
inactive: Potency [3] | Potency [4] | Potency [9] | Potency [6]
